Assay results from PubChem BioAssay (NCI).
About 83,000 compounds went through this panel and 20% of them were active in at least one assay; those are over-represented in the sample as a whole.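 Interpretation: 100, growth as untreated; towards 0, rising growth inhibition; 0, no net growth; 0 to -100, cell death. Compounds scoring below 10 were considered active.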 Values without a mark were called inactive. The source made the active and inactive calls.

Key:
Assay in all cases: NCI-60 one-dose screen, 48 h (100 = growth as untreated, 0 = no growth, -100 = all killed)
Details in all cases: 10 µM unless noted
SK-MEL-2 melanoma = test system: SK-MEL-2 melanoma
EKVX NSCLC = test system: EKVX NSCLC
SN12C renal = test system: SN12C renal
UO-31 renal = test system: UO-31 renal
TK-10 renal = test system: TK-10 renal
ACHN renal = test system: ACHN renal
CAKI-1 renal = test system: CAKI-1 renal
A498 renal = test system: A498 renal
CCRF-CEM leukemia = test system: CCRF-CEM leukemia
RPMI-8226 leukemia = test system: RPMI-8226 leukemia
OVCAR-8 ovarian = test system: OVCAR-8 ovarian
OVCAR-5 ovarian = test system: OVCAR-5 ovarian
OVCAR-4 ovarian = test system: OVCAR-4 ovarian
SK-OV-3 ovarian = test system: SK-OV-3 ovarian
IGROV1 ovarian = test system: IGROV1 ovarian
OVCAR-3 ovarian = test system: OVCAR-3 ovarian
HS 578T breast = test system: HS 578T breast
NCI/ADR-RES ovarian = test system: NCI/ADR-RES ovarian
MOLT-4 leukemia = test system: MOLT-4 leukemia
SR leukemia = test system: SR leukemia

| Compound | growth (SK-MEL-2 melanoma) | growth (EKVX NSCLC) | growth (SN12C renal) | growth (UO-31 renal) | growth (TK-10 renal) | growth (ACHN renal) | growth (CAKI-1 renal) | growth (A498 renal) | growth (CCRF-CEM leukemia) | growth (RPMI-8226 leukemia) | growth (OVCAR-8 ovarian) | growth (OVCAR-5 ovarian) | growth (OVCAR-4 ovarian) | growth (SK-OV-3 ovarian) | growth (IGROV1 ovarian) | growth (OVCAR-3 ovarian) | growth (HS 578T breast) | growth (NCI/ADR-RES ovarian) | growth (MOLT-4 leukemia) | growth (SR leukemia) |
| --- | --- | --- | --- | --- | --- | --- | --- | --- | --- | --- | --- | --- | --- | --- | --- | --- | --- | --- | --- | --- |
| COc1ccc(-c2nnc3ccc(N/N=C/c4ccc(O)cc4)nn23)cc1 | 73.2% | 37.8% | 42.3% | 30.3% | 38.9% | 43.5% | 21.5% | 91.9% | 14.1% | 13.1% | 45.4% | 88.9% | 47.9% | 104% | 39.3% | 37.6% | 46.8% | 26% | – | – |
| O=C(Cn1c2c(sc1=O)[C@H]1[C@@H](O)[C@@H](O)[C@H](O)[C@@H]1CS2)N1CCOCC1 | 100% | 100% | 102% | 91.1% | 88.2% | 102% | 94.7% | 99.3% | – | – | 108% | 103% | 102% | – | 105% | 105% | 93.3% | 104% | 118% | 99.6% |
| O=C1N/C(=N\c2nccs2)S/C1=C\C=C/c1ccccc1 | 37.7% | 27.5% | 39.2% | 25.5% | 34.5% | 23.5% | 35.1% | 57.2% | – | 39.4% | 13.7% | 61.8% | 44.5% | 77.7% | 30.3% | 50.7% | 85.2% | 37.4% | – | – |
| CCCCSc1nc(NCCc2c[nH]c3ccccc23)c(C#N)c(-c2ccc(F)cc2)n1 | 72% | 40.9% | – | 56.3% | 107% | 71.9% | 48.2% | 103% | 36.5% | 49.7% | 75.1% | 97.3% | 76.1% | 83% | 92.3% | 74.3% | 58.3% | 58.2% | 36.5% | 5.24% (active) |
| COc1ccc(C(=O)/C=C/c2cccc(Cl)c2Cl)cc1S(N)(=O)=O | 74.4% | 0.538% (active) | -2.06% (active) | -81.3% (active) | 20.3% | -82.4% (active) | -5.88% (active) | 94.9% | 0.527% (active) | -8.84% (active) | -64% (active) | -7.8% (active) | 35.9% | – | 10.1% | -56.1% (active) | 35.6% | 13.3% | – | – |
| COc1ccc(C2(SCCNCc3cc(N(C)C)ccn3)c3ccccc3C=Cc3ccccc32)cc1 | -34.9% (active) | 15.8% | – | 33.7% | 50.3% | 37.7% | 26.5% | 65.9% | 8.49% (active) | -22.8% (active) | 9.18% (active) | 9.62% (active) | 43.7% | 36.5% | 40.8% | 14.6% | -3.79% (active) | -47.9% (active) | 8.17% (active) | -28.5% (active) |
| Cc1ccc(NC(=O)[C@]23CCC(C)(C)CC2C2=CCC4[C@@]5(C)C[C@@H](O)[C@H](O)[C@@](C)(CO)C5CC[C@@]4(C)[C@]2(C)CC3)cc1 (stereo not given in full) | 34.1% | 24.4% | – | 25.4% | 48% | 23.7% | 29.2% | -1.05% (active) | -1.64% (active) | -29.1% (active) | 44.9% | 6.37% (active) | 38.7% | 28.4% | 54.3% | 41.2% | 32.4% | 31.4% | 0.258% (active) | -11.8% (active) |
| COc1cccc(/C=C/C(=O)c2ccc(OC)c(S(N)(=O)=O)c2)c1 | 96.5% | 49.4% | 14.5% | 2.53% (active) | 21.2% | -40.4% (active) | 26.5% | 115% | 2.26% (active) | -9.86% (active) | 10.5% | 24.2% | 57.7% | 67.8% | 42.1% | 16.3% | 91.6% | 13.3% | – | – |
| CC1(C)CC[C@]2(C(=O)Nc3ccc(F)cc3)CC[C@]3(C)C(=CCC4[C@@]5(C)C[C@@H](O)[C@H](O)[C@@](C)(CO)C5CC[C@]43C)C2C1 (stereo not given in full) | 45.9% | 32.3% | – | 29.8% | 58.6% | 31.3% | 42.7% | 29.8% | 18.2% | 0.573% (active) | 48.1% | 32.6% | 49.4% | 24.8% | 63.5% | 58% | 45.5% | 43% | 5% (active) | 1.68% (active) |
| CCN(CC)c1ccnc(CNCCSC(c2ccccc2)(c2ccccc2)c2ccc(C)cc2)c1 | -92% (active) | -84.9% (active) | – | -20.8% (active) | -85.7% (active) | -53% (active) | -92.3% (active) | -96.8% (active) | -40.9% (active) | -42% (active) | -90.3% (active) | -70.6% (active) | -21% (active) | -87.4% (active) | -30.9% (active) | -88.4% (active) | -49.3% (active) | -84.3% (active) | -30.9% (active) | -60.8% (active) |
| COc1ccc(C(=O)/C=C/c2ccc3ccccc3c2)cc1S(N)(=O)=O | 53.4% | -73.4% (active) | -43.7% (active) | -87.2% (active) | -82.3% (active) | -92.2% (active) | 2.11% (active) | 97.2% | 5.96% (active) | -17.5% (active) | -60.6% (active) | -43.4% (active) | 32.5% | 22.5% | -8.23% (active) | -41.9% (active) | 68.8% | 18.9% | – | – |
| COc1cc(OC)c2c3nc4cc(C)c(C)cc4nc3n(CCN(C)C)c2c1 | 101% | 89.9% | -48.8% (active) | -68.6% (active) | 147% | 47.3% | 50.5% | 105% | – | – | -0.293% (active) | 73.1% | 63.3% | 103% | 55.5% | 97.7% | 84.2% | – | 10.4% | 0.994% (active) |
| Cc1cc2nc3c([nH]c2cc1C)c1ccc(=O)cc1n3CCN(C)C | 73.4% | 76.7% | 37.7% | 12.5% | 105% | 20.4% | 19.9% | 111% | – | – | 34% | 39.8% | 46.9% | 63.7% | 28.2% | 67.3% | 81.3% | 33.6% | 5.98% (active) | 3.01% (active) |
| CC(=O)OC[C@@]1(C)C2CC[C@]3(C)C(CC=C4C5CC(C)(C)CC[C@]5(C(=O)Nc5ccc(Br)cc5)CC[C@]43C)[C@@]2(C)C[C@@H](OC(C)=O)[C@@H]1OC(C)=O (stereo not given in full) | 42.2% | 32.8% | – | 37.2% | 45.7% | 39% | 42% | 64.3% | 28.7% | 14.5% | 35.9% | 92.8% | 42% | 44% | 57.3% | 45% | 80.5% | 42.5% | 38% | 32% |
| CN(C)c1ccnc(NCCCSC(c2ccccc2)(c2ccccc2)c2ccccc2)c1 | 43% | 35.5% | – | 28.9% | 74.4% | 53.3% | 30.8% | 89.6% | -26.3% (active) | -58.9% (active) | 59.4% | 84.5% | 33.4% | 63% | 50.5% | 49.6% | 59.9% | 40.4% | -8.29% (active) | -55.5% (active) |
| Cc1cc(N=C2NC(=O)CS2)n[nH]1 | 98.7% | 72.7% | 101% | 79.3% | 108% | 102% | 95.9% | 124% | – | 144% | 106% | 99.6% | 123% | 121% | 99.8% | 105% | 102% | 111% | – | – |
